These results are taken from PubChem BioAssay.

The test system of experiment [1] is TRPC4 beta (transient receptor potential cation channel C4), mouse. The experiment in a line: TRPC4 cation channel opening, retest – cell-based, Fluo4 calcium, HEK293 TRPC4beta/mu-opioid, duplicates, 10 µM, confirmation (AID 2426).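 For activation: percent rise of integrated ratio over buffer wells lacking compound which define 0%.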 The note with it: Fluo4 calcium fluorescence, at 10 µM; active compounds read high.
The test system of experiment [2] is transient receptor potential cation channel C4 beta (TRPC4), mouse. The experiment in a line: TRPC4 cation channel opening, second retest – cell-based, second round, Fluo4, HEK293 TRPC4beta/mu-opioid, 1 µM, confirmation (AID 2461;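 active = primary screen active and over 50% activation in each of two duplicate runs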;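 for activation: 0% = wells without test compound as baseline of integrated fluorescence ratio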). The note with it: Fluo4 calcium fluorescence, at 1 µM; active compounds read high.
Experiment [3] relates to TRPC4 (transient receptor potential cation channel C4 beta), mouse. Nature of the experiment: potentiation of DAMGO EC20 TRPC4 response – cell-based, second round, Fluo-4, HEK293 TRPC4beta/mu-opioid, 1 µM, confirmation (AID 2554;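 active = primary screen hit whose fluorescence ratio, in both repeats, exceeds the weak agonist control mean by 3 SD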). Conditions: DAMGO EC20, Fluo-4 calcium flux, at 1 µM; active compounds read high. For orientation: Calcium assays in cells follow changes in intracellular calcium, usually with a dye or a luminescent sensor.

Experiment [4] relates to TRPC4 beta (transient receptor potential cation channel C4), mouse. The experiment in a line: potentiation of DAMGO EC20 TRPC4 response – cell-based, Fluo-4, HEK293 TRPC4beta/mu-opioid, confirmation (AID 2555;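 active = primary screen hit whose calcium fluorescence ratio, in both repeats, exceeds the weak agonist control mean by 3 SD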). The note with it: DAMGO EC20, Fluo-4 calcium flux, at 10 µM; active compounds read high.
Experiment [5] concerns the target Short transient receptor potential channel 4 (Mus musculus) (UniProt Q9QUQ5). The experiment in a line: blockers of DAMGO-evoked TRPC4 calcium flux – cell-based, Fluo4, HEK293 TRPC4beta/mu-opioid, confirmation (AID 2636;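 active = calcium signal cut by more than 3 SD below the full-agonist control yet still positive, in both repeats and the earlier primary screen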). The note with it: at 10 µM; active compounds read high.
Experiment [6] shares this target. Nature of the experiment: blockers of DAMGO-evoked TRPC4 calcium flux – cell-based, second round, Fluo4, HEK293 TRPC4beta/mu-opioid, 1 µM, confirmation (AID 2637;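 active = calcium signal ratio cut to more than 3 SD under the fully stimulated control mean yet still positive, in both repeats and the primary screen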). The note with it: at 1 µM; active compounds read high.
Experiment [7] has the same target. Nature of the experiment: potentiation of DAMGO-evoked TRPC4 calcium signal – cell-based, HEK293 TRPC4/mu-opioid, Fluo-4 calcium, EC20 DAMGO, dose response (AID 434941;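 active = earlier screen potentiator hit that boosts the TRPC4 ion channel at some dose, with a dose response; inactive = no potentiation, no dose response, or not a prior hit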;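 note: calcium entry triggered by an EC20 dose of DAMGO at the co-expressed mu-opioid receptor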).
The target is the same in experiment [8]. The experiment in a line: block of DAMGO-driven TRPC4 calcium entry – cell-based, HEK293 TRPC4/mu-opioid, Fluo-4 calcium, dose response (AID 434942;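 active = primary screen inhibitor hit that blocks the TRPC4 channel at some tested dose, yielding a dose curve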).
Experiment [9] addresses Short transient receptor potential channel 6 (Mus musculus) (UniProt Q61143). Nature of the experiment: TRPC6 blockade by TRPC4 inhibitor hits – cell-based, HEK293, membrane potential dye, duplicate, selectivity assay for TRPC4 inhibitor project, confirmation (AID 434948;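 active = active in primary screen and both duplicates, each dropping signal beyond three positive-control SD with fluorescence still positive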). The note with it: HEK293 TRPC6, membrane potential dye fluorescence, at 10 µM, stimulated with maximal-effect acetylcholine; active compounds read high.

The target is the same in experiment [10]. Nature of the experiment: TRPC6 opening by TRPC4 activator hits – cell-based, HEK293, membrane potential dye, duplicate, selectivity assay for TRPC4 activator project, confirmation (AID 434950;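 active = membrane potential signal rise above negative control mean plus 3 SD in both duplicates, also active in the earlier TRPC4 screen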;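 for activation: 0% = buffer only wells and 100% = acetylcholine maximal-effect wells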). Conditions: HEK293 TRPC6, membrane potential fluorescence, at 10 µM; activation: active compounds read high; outcome: activation.
Experiment [11] shares this target. Nature of the experiment: positive modulators of mouse TRPC6 channel – HEK293 cells, membrane potential dye, duplicate, selectivity assay for TRPC4 potentiator project, confirmation (AID 434952;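 active = compound raising the membrane signal above positive-control mean plus 3 SD in both repeats, and a primary screen hit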). Conditions: HEK293 TRPC6, membrane potential dye fluorescence, at 10 µM, maximal acetylcholine added after compound; active compounds read high.
Experiment [12] deals with Short transient receptor potential channel 4 (Mus musculus) (UniProt Q9QUQ5). Nature of the experiment: calcium flux activators in TRPC4/5HT1a cells, counter-screen for TRPC4 activator project, cell-based, second counter screen, HEK293 TRPC4/5HT1a, Fluo-4 (AID 434977;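 active = calcium signal rise above buffer-control mean plus 5 SD in both duplicates, and also a hit in the primary screen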;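 for activation: plate controls were assay buffer for no effect and maximal serotonin response for full effect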). The note with it: Fluo-4 calcium flux, at 10 µM; active compounds read high.
Chain of Short transient receptor potential channel 4 (Mus musculus) (Q9QUQ5 whole entry, looked up): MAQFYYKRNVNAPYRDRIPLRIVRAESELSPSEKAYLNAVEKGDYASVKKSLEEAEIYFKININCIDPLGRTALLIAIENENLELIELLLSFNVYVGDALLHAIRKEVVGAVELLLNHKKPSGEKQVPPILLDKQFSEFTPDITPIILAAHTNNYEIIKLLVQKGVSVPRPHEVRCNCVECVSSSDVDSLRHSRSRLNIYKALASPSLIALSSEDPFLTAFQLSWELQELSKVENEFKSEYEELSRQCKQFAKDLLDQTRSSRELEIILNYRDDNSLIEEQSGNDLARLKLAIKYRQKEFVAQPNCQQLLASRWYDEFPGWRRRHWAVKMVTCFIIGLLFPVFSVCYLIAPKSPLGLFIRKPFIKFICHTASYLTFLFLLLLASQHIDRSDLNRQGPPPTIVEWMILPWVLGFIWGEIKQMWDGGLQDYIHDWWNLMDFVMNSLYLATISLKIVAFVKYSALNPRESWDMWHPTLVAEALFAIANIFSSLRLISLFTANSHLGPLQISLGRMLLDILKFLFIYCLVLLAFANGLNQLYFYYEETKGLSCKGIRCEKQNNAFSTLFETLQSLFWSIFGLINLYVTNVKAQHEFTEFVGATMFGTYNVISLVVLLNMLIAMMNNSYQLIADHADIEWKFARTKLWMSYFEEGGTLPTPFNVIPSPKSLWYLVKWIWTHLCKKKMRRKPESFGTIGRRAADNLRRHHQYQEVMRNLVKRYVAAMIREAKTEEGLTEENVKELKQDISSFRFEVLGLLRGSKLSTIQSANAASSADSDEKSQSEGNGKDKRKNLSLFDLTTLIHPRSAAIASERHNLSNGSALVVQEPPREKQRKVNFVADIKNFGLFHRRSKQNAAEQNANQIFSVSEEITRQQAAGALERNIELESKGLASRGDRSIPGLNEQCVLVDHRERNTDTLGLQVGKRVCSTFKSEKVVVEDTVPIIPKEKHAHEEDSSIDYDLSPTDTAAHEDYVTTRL
Experiment [13] is described as follows: serotonin-gated TRPC4 signal block – cell-based, second counter screen, HEK293 TRPC4/5HT1a, Fluo-4, counter-screen for TRPC4 inhibitor project, confirmation (AID 434978;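 active = primary screen active whose calcium signal fell more than 3 SD beyond the full-serotonin control mean in both duplicate plates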;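 note: serotonin given first at submaximal then at maximal dose after compound preincubation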). Conditions: Fluo-4 calcium flux, at 10 µM, serotonin added to trigger calcium flux; active compounds read high. (A counterscreen serves to expose hits that act by an unwanted route or on another target.)

Experiment [14] relates to TRPC4 (mouse), co-expressed with 5HT1a in HEK293. Nature of the experiment: enhancement of serotonin-evoked TRPC4 response – cell-based, second counter screen, HEK293 TRPC4/5HT1a, Fluo-4, counter-screen for TRPC4 potentiator project, confirmation (AID 434979;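 active = signal rise over 3 SD above mean of control wells given weak agonist, in both repeats and first screen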). The note with it: Fluo-4 calcium flux, at 10 µM, serotonin added at its EC20 dose; active compounds read high.
A short description of experiment [15]: nonspecific calcium rise without TRPC4 – cell-based, HEK293 mu-opioid receptor line, counter-screen for TRPC4 activator project, confirmation (AID 449723;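 active = hit in primary screen, with calcium signal over 5 SD above buffer well mean in both duplicates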;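 note: counter screen cells carry the mu-opioid receptor alone and lack TRPC4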). Conditions: HEK293 mu-opioid cells, Fluo-4 calcium fluorescence, at 10 µM; active compounds read high.
The nature of experiment [16]: nonspecific potentiation of DAMGO calcium response – cell-based, HEK293 mu-opioid receptor line, counter-screen for TRPC4 allosteric potentiator project, confirmation (AID 449724;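 active = calcium signal rise more than 3 SD above the low-dose agonist control mean, in both duplicate plates and the primary screen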;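 note: HEK293 cells carrying mu-opioid receptor only with no TRPC4 channel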). Conditions: HEK293 mu-opioid receptor cells, Fluo-4 calcium flux, at 10 µM, compound added before EC20 DAMGO stimulus; active compounds read high.

For some of these results: Measured potencies and affinities stand elsewhere. The source made the active and inactive calls.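 Rule for the calls, unless noted: active = fluorescence ratio normalized to control raised more than 50% in primary screen plus both repeat runs; inactive = the rest.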

Chain of Short transient receptor potential channel 6 (Mus musculus) (Q61143 whole entry, looked up): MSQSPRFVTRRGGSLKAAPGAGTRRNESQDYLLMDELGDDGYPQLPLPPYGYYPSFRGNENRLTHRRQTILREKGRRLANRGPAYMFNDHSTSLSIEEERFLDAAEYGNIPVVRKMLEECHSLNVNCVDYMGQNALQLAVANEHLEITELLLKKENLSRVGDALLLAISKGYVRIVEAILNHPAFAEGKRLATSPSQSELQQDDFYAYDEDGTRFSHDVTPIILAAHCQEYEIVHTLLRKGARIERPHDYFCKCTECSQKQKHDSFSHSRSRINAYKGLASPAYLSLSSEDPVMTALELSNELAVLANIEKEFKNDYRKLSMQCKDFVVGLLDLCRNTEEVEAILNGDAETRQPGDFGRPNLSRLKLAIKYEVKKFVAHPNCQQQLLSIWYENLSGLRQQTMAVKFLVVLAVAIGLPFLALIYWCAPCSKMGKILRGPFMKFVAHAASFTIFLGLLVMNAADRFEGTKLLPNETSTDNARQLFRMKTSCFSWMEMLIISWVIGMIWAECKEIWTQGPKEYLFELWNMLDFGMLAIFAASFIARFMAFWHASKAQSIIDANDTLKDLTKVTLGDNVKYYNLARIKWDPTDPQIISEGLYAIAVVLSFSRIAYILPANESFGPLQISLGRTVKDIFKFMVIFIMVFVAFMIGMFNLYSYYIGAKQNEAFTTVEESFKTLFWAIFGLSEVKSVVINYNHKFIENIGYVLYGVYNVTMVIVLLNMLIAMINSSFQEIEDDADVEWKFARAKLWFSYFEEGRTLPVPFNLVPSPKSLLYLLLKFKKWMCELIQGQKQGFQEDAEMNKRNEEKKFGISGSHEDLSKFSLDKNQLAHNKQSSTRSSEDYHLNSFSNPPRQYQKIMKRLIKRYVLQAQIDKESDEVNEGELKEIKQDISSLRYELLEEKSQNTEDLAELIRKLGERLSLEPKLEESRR

For the molecule `OCC1(CC2CCCCO2)CCN(Cc2ccccc2-c2ccco2)CC1` (stereo unspecified), the result in [1], in [2], in [3], in [4], in experiment [5] and in experiment [6] was inactive. The outcome in experiment [7], in experiment [8], in [9], in [10], in experiment [11] and in [12] was inactive. Moreover, the outcome in [13], in [14], in [15] and in experiment [16] was inactive.
Take `COc1ccc(C)c(NC(=O)NCCc2cnc[nH]2)c1`: the results for the activation in experiment [1], in experiment [10] and in [12] were 152% (active), 33% (active) and 56.4% (active), respectively. In addition, the result in experiment [2], in [3], in [4], in experiment [5], in experiment [6] and in experiment [7] was inactive. Moreover, the result in experiment [8], in experiment [9], in [11], in [13], in [14] and in experiment [15] was inactive. For the same molecule, the result in experiment [16] was inactive.
For the molecule `CCOC(=O)C1(Cc2ccccc2)CCN(Cc2cn[nH]c2-c2ccccc2)CC1`, the activation in experiment [1] is 192% (active); in [10], 76% (active). Also, the outcome in experiment [2], in experiment [3], in experiment [4], in [5], in experiment [6] and in experiment [7] was inactive. The outcome in experiment [8], in [9], in experiment [11], in [12], in experiment [13] and in [14] was inactive. Moreover, the outcome in experiment [15] and in [16] was inactive.
Regarding `CN(C)CCCN(C(=O)c1ccc(S(=O)(=O)N2CCc3ccccc32)cc1)c1nc2ccc(F)cc2s1`, the activation in experiment [1] was 79% (active). For the same molecule, the result in [2], in experiment [3], in [4], in experiment [5], in experiment [6] and in [7] was inactive. The result in experiment [8], in experiment [9], in experiment [10], in experiment [11], in [12] and in experiment [13] was inactive. Further, the outcome in [14], in experiment [15] and in experiment [16] was inactive.
With `COc1ccc2nc(SCCN(C)C)[nH]c2c1`, the activation in [1] was 108% (active); in experiment [2], 87% (active); in experiment [12] it was 35.7% (active). Besides, the result in experiment [3], in experiment [4], in experiment [5], in [6], in experiment [7] and in experiment [8] was inactive. Also, the result in experiment [9], in [10], in experiment [11], in [13], in experiment [14] and in experiment [15] was inactive. The outcome in [16] was inactive.
As to `CCC(=O)NC(C)C(c1cccs1)N1CCN(c2ccccc2)CC1` (stereo unspecified), the outcome in [1], in [2], in experiment [3], in experiment [4], in experiment [5] and in experiment [6] was inactive. The outcome in experiment [7], in experiment [8], in experiment [9], in experiment [11], in experiment [12] and in [13] was inactive. Moreover, the outcome in [14], in experiment [15] and in experiment [16] was inactive. Further, the activation in experiment [10] is 29% (active).
Turning to `COc1ccc(C(=O)C2CCCN(C3Cc4ccccc4C3)C2)cc1OC` (stereo unspecified), the activation was 128% (active) in experiment [1], 81.5% (active) in experiment [10] and 110% (active) in experiment [12]. Further, the outcome in experiment [2], in [3], in experiment [4], in experiment [5], in experiment [6] and in experiment [7] was inactive. Moreover, the outcome in [8], in [9], in experiment [11], in experiment [13], in experiment [14] and in experiment [15] was inactive. Also, the result in experiment [16] was inactive.
As for `CCn1c(N2CCN(CC(=O)Nc3cccc(C)c3C)CC2)nc2ccccc21`, the activation is 120% (active) in experiment [1], 57% (active) in [2], 56.5% (active) in [10] and 23.9% (active) in [12]. Moreover, the outcome in experiment [3], in experiment [4], in experiment [5], in experiment [6], in experiment [7] and in [8] was inactive. Also, the molecule was classed as inactive in experiment [9], in experiment [11], in [13], in experiment [14], in [15] and in [16].
As for `CN(C)C(CNC(=O)CCS(=O)(=O)c1ccccc1)c1ccccc1` (stereo unspecified), the activation in experiment [1] is 77% (active); in experiment [2] it was 75% (active). Besides, the outcome in experiment [3], in [4], in [5], in experiment [6], in [7] and in experiment [8] was inactive. Further, the molecule was called inactive in [9], in [10], in experiment [11], in experiment [12], in experiment [13] and in experiment [14]. Also, the outcome in experiment [15] and in [16] was inactive.
With `COCCn1nnnc1C(c1cc2ccc(OC)cc2[nH]c1=O)N1CCN(C2CCCCC2)CC1` (stereo unspecified), the figures for the activation in experiment [1], in [10] and in experiment [12] were 133% (active), 37.5% (active) and 13.6% (active), respectively. The result in [2], in experiment [3], in [4], in experiment [5], in experiment [6] and in [7] was inactive. Besides, the outcome in experiment [8], in experiment [9], in [11], in [13], in [14] and in experiment [15] was inactive. Further, the result in experiment [16] was inactive.
Take `Cc1ccc(OCC(=O)N(C)CCc2ccccn2)cc1`: the activation in experiment [1] was 133% (active); in experiment [12] it was 45.5% (active). Besides, the result in [2], in [3], in experiment [4], in experiment [5], in experiment [6] and in experiment [7] was inactive. Moreover, the outcome in experiment [8], in experiment [9], in [10], in experiment [11], in [13] and in [14] was inactive. Further, the outcome in experiment [15] and in experiment [16] was inactive.
Consider `Cc1ccccc1N1CC(O)(c2ccccc2)[N+]2=C1SCC2` (stereo unspecified), for which the activation in experiment [1] is 73% (active); in experiment [10] it was 39% (active). The outcome in [2], in [3], in [4], in [5], in experiment [6] and in experiment [7] was inactive. For the same molecule, the result in experiment [8], in experiment [9], in experiment [11], in experiment [12], in [13] and in [14] was inactive. Also, the outcome in [15] and in experiment [16] was inactive.
Turning to `CN1CCCC(OC(=O)c2cc(Br)ccc2Cl)C1` (stereo unspecified), the activation in [1] was 116% (active); in experiment [2], 87% (active); in [10] it was 47% (active); in experiment [12] it was 43.7% (active). The result in [3], in experiment [4], in experiment [5], in [6], in [7] and in experiment [8] was inactive. Besides, the molecule was called inactive in experiment [9], in [11], in experiment [13], in experiment [14], in [15] and in experiment [16].
Turning to `CN(C)CCNC(=O)c1scc2c1CCCC2`, the result in experiment [1], in experiment [2], in experiment [3], in experiment [4], in [5] and in [6] was inactive. Further, the outcome in experiment [7], in experiment [8], in [9], in experiment [11], in experiment [13] and in experiment [14] was inactive. Also, the result in experiment [15] and in [16] was inactive. The activation was 41.5% (active) in experiment [10] and 19.6% (active) in experiment [12].
With `Cc1ccc(C)c(NC(=S)NCC(c2ccccc2)N(C)C)c1` (stereo unspecified), the activation is 260% (active) in [1], 127% (active) in experiment [2], 49% (active) in experiment [10] and 93.2% (active) in experiment [12]. In addition, the result in experiment [3], in experiment [4], in experiment [5], in [6], in [7] and in experiment [8] was inactive. Also, the molecule was called inactive in [9], in [11], in experiment [13], in experiment [14], in experiment [15] and in experiment [16].
Consider `Cc1cccn2c(CNCCc3ccccn3)c(C(=O)N3CCOCC3)nc12`, for which the activation in [1] was 184% (active); in [2] it was 55% (active); in experiment [10], 46.5% (active); in experiment [12], 57.2% (active). For the same molecule, the result in experiment [3], in [4], in experiment [5], in experiment [6], in experiment [7] and in experiment [8] was inactive. Besides, the call in experiment [9], in experiment [11], in experiment [13], in [14], in [15] and in experiment [16] was inactive.
